FLuc inh: Photinus pyralis luciferase inhibition; actives 2.5% (n = 76,000); Potency, µM (top dose mostly 115 µM), hits mostly inhibitors; AID 1347043; purified P. pyralis luciferase, luminescence, biochemical; P08659; active = well fitted curve in the direction sought with a large enough effect; inconclusive = small, poorly fitted or top-dose-only effect, or another doubt; inactive = no such curve, though single readings can be large; an effect the other way counts as inactive or inconclusive; note: nearly all actives have a fitted effect of over 65% in size
Target sequence (P08659 whole entry, looked up): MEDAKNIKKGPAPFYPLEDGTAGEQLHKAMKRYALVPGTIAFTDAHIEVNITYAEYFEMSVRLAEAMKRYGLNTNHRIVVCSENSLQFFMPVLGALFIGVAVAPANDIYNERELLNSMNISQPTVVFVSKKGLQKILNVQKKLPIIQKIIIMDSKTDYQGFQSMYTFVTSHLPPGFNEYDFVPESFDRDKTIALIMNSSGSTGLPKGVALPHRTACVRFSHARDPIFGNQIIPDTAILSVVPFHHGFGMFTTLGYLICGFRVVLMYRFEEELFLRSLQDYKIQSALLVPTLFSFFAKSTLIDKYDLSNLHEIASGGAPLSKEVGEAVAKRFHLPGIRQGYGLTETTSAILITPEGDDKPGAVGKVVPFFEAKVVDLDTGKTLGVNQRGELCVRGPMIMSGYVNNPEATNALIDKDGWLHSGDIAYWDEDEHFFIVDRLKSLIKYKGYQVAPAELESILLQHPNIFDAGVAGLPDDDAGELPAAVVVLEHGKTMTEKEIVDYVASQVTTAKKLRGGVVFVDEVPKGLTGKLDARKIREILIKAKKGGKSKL
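Purified P. pyralis luciferase (10nM final) in 50mM Tris acetate pH 7.5, 10mM Mg acetate, 0.01% Tween-20, 0.05% BSA with 10uM D-luciferin and 10uM ATP. Compounds titrated qHTS. Luminescence imaged on CCD.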
NIH3T3 tox: NIH 3T3 cell cytotoxicity | Potency, µM (titrated, usually from 96.7 µM), usual class: inhibitors | NIH 3T3 viability, CellTiter-Glo ATP luminescence, 48-72 h | actives 4.3% (n = 94,000) | AID 1345082; active = well fitted curve in the direction sought with a large enough effect; inconclusive = small, poorly fitted or top-dose-only effect, or another doubt; inactive = no such curve, though single readings can be large; an effect the other way counts as inactive or inconclusive; note: nearly all actives have a fitted effect of over 55% in size
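Cells were seeded at 400 per well, treated with pin-transferred compound, and kept 48 or 72 hr at 37 °C before CellTiter-Glo addition and luminescence imaging of cellular ATP.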
HEK cytotox: kills HEK 293 cells; AID 1345083; HEK 293 viability, ATP luminescence (CellTiter-Glo), 48-72 h; actives 6.6% (n = 94,000); Potency, µM (titrated, usually from 115 µM), usual class: inhibitors; active = well fitted curve in the direction sought with a large enough effect; inconclusive = small, poorly fitted or top-dose-only effect, or another doubt; inactive = no such curve, though single readings can be large; an effect the other way counts as inactive or inconclusive; note: nearly all actives have a fitted effect of over 60% in size
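Pintool-delivered compounds were incubated with HEK 293 cells (250 cells/well) at 37 degree Celsius for 48 or 72 hr. ATP-dependent luminescence (CellTiter-Glo) then reported remaining viable cells.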
NPR1 antag: antagonists of human natriuretic peptide receptor Npr1; Potency, µM (series often up to 46.3 µM), hits mostly inhibitors; actives 1.6% (n = 76,000); HEK293 hNpr1 GloSensor cGMP, ANP-stimulated luminescence; P16066; note: nearly all actives have a fitted effect of over 60% in size
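Compound pre-incubated 30 min at room temperature on GloSensor-loaded HEK293 cells stably carrying hNpr1 and the pGS-40F cGMP biosensor. Stimulation uses hNppA at 0.1 nM final; luminescence is taken at baseline and 20 min post-agonist.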
Npr1 antag conf: hNpr1 antagonism, confirmation assay. shares compounds with NPR1 antag. HEK293 hNpr1 cGMP GloSensor luminescence, ANP-stimulated. Potency, µM (highest dose often 57.6 µM), most hits filed as inhibitors. actives 76% (n = 1,400). AID 1347044; note: nearly all actives have a fitted effect of over 70% in size
NPR2 antag: antagonizes human Npr2, subtype selectivity check; shares compounds with NPR1 antag; HEK293 hNpr2 GloSensor cGMP luminescence, CNP-stimulated; Potency, µM (doses to about 57.6 µM), actives largely listed as inhibitors; actives 67% (n = 1,400); AID 1347046; note: nearly all actives have a fitted effect of over 70% in size
FLuc counter: counter-screen for Npr1 antagonists: firefly luciferase inhibitors; shares compounds with NPR1 antag; purified FLuc enzyme, luminescence, Km substrate; Potency, µM (top dose mostly 57.6 µM), most hits filed as inhibitors; actives 0.7% (n = 1,400); active = well fitted curve in the direction sought with a large enough effect; inconclusive = small, poorly fitted or top-dose-only effect, or another doubt; inactive = no such curve, though single readings can be large; an effect the other way counts as inactive or inconclusive
GloSensor cGMP: reduces cGMP signal in GloSensor control cells | shares compounds with NPR1 antag | HEK293 GloSensor cGMP, SNP-stimulated, luminescence | Potency, µM (series often up to 57.6 µM), most hits filed as inhibitors | actives 69% (n = 1,400) | AID 1347051; note: nearly all actives have a fitted effect of over 70% in size
Each line names hits and unclear results; the compound was inactive in the other large screens (follow-up assays come after a bar, where shown). Hits are enriched below; roughly 11% of the tested compounds scored in any of these assays. Unless noted, calls come from the whole dose curve.

COc1ccc(C(=O)N2CCC(n3c(C)cnc3-c3ccncc3)C2)c(OC)c1 (stereo unspecified)	none (no result: FLuc inh, NPR1 antag)
CCCc1ccc2oc(C(=O)N(CC)Cc3ccncc3)c(C)c2c1	NIH3T3 tox inconclusive, HEK cytotox 25µM, NPR1 antag 13µM | Npr1 antag conf 19µM | NPR2 antag 19µM | FLuc counter inactive | GloSensor cGMP 17µM
Cc1cc(CN(C)c2ccc(-c3nc(-c4ccccc4F)no3)cn2)on1	FLuc inh inconclusive, NPR1 antag inconclusive
OC1(c2csc(CN3CCc4ccccc4C3)n2)CCN(CC2CCCCC2)CC1	NIH3T3 tox inconclusive, HEK cytotox inconclusive
Cc1cccc(CC(=O)N2CCC(Cc3nc(-c4ccccc4)no3)CC2)c1	NIH3T3 tox inconclusive, HEK cytotox inconclusive
Cc1c(Cl)cccc1NC(=O)Cn1c(C)cc2nc3n(c(=O)c21)CCCCC3	none
O=C(c1cccs1)N1CCC(Oc2cccnc2)C1 (stereo unspecified)	none
CN(C)C(=O)c1cc2c(s1)CCC(C(=O)N1CCN(c3cccc(Cl)c3)CC1)C2 (stereo unspecified)	NIH3T3 tox inconclusive, HEK cytotox inconclusive, NPR1 antag inconclusive | Npr1 antag conf 22µM | NPR2 antag 19µM | FLuc counter inactive | GloSensor cGMP 15µM
COc1ccc(N2CCN(C(=O)c3ccc4c(c3)C(O)CCCCCN4C)CC2)cc1 (stereo unspecified)	NIH3T3 tox inconclusive, HEK cytotox inconclusive, NPR1 antag inconclusive
COc1ccc(Nc2cnc3ccc(-c4ccccc4OC)nn23)cc1OC	NIH3T3 tox inconclusive, HEK cytotox inconclusive, NPR1 antag 28µM | Npr1 antag conf 25µM | NPR2 antag 25µM | FLuc counter inconclusive | GloSensor cGMP 22µM
CN(C)c1ccc(CN2CCn3c(nn(-c4ccc([N+](=O)[O-])cc4)c3=O)C2)cc1	NIH3T3 tox inconclusive, HEK cytotox 32µM, NPR1 antag 11µM | Npr1 antag conf 17µM | NPR2 antag 19µM | FLuc counter inactive | GloSensor cGMP 14µM
COc1ccc(-c2nc(C(C)C)nc3c2CCN(C(=O)c2ccc(C)cc2)CC3)cc1	NIH3T3 tox inconclusive, HEK cytotox inconclusive
CCC(=O)N1Cc2ccccc2CC2(CCCN2CC2CCOCC2)C1 (stereo unspecified)	HEK cytotox inconclusive (no result: FLuc inh, NPR1 antag)
COc1ccc(C(=O)N2CCC3(CC2)N=C(c2cccc(Br)c2)NO3)cc1F	NIH3T3 tox inconclusive, HEK cytotox inconclusive, NPR1 antag inconclusive | Npr1 antag conf inconclusive | NPR2 antag inconclusive | FLuc counter inactive | GloSensor cGMP 27.3µM
CC(=O)N1CCC(C(=O)N2CCC(c3nc4ncccc4[nH]3)CC2)CC1	none (no result: FLuc inh, NPR1 antag)
O=c1[nH]ccn1C1CCN([S+](=O)([O-])c2cccc(C(F)(F)F)c2)CC1	NIH3T3 tox inconclusive (no result: FLuc inh, NPR1 antag)
O=C(NCc1ccccn1)c1ccc2c(c1)CC(=O)N2Cc1ccc(F)cc1	NIH3T3 tox inconclusive, HEK cytotox inconclusive
CN(C)c1ccc(C(=O)NCC2CCN(c3cc(-c4ccc(Cl)cc4)[nH]n3)CC2)cc1	NIH3T3 tox inconclusive, HEK cytotox inconclusive, NPR1 antag inconclusive | Npr1 antag conf inconclusive | NPR2 antag inconclusive | FLuc counter inactive | GloSensor cGMP inconclusive
COc1ccc(-c2ccnc3nc(C4CCC4)nn23)c(F)c1	NIH3T3 tox inconclusive, HEK cytotox inconclusive
COc1cc(-c2noc(-c3ncn4c3COC(c3ccc(F)cc3)C4)n2)cc(OC)c1OC (stereo unspecified)	NIH3T3 tox inconclusive, HEK cytotox inconclusive
O=C(CCC1CCN(S(=O)(=O)c2ccc(F)cc2)CC1)NCc1nc2ccccc2[nH]1	HEK cytotox inconclusive, NPR1 antag 11µM | Npr1 antag conf 19µM | NPR2 antag 22µM | FLuc counter inactive | GloSensor cGMP 15µM
CCN(Cc1cccc2cnccc12)CC1CCCN(CCc2cccc(F)c2)C1 (stereo unspecified)	NIH3T3 tox 40µM, HEK cytotox 18µM, NPR1 antag inconclusive | Npr1 antag conf 24µM | NPR2 antag 19µM | FLuc counter inactive | GloSensor cGMP inactive
O=C(c1cc(CN2CCOCC2)on1)N1CCC(c2nc(C3CCOCC3)no2)C1 (stereo unspecified)	none | Npr1 antag conf inactive | NPR2 antag inactive | FLuc counter inactive | GloSensor cGMP inactive
CC(=O)Nc1ccc(C(=O)N2CCC3(CC2)N=C(c2ccc(Cl)cc2)NO3)cc1	HEK cytotox inconclusive, NPR1 antag inconclusive | Npr1 antag conf 21.7µM | NPR2 antag inconclusive | FLuc counter inactive | GloSensor cGMP 21.7µM
O=C(c1nc(-c2cccc(C(F)(F)F)c2)c2cnccn12)N1CCN(c2ncccn2)CC1	none
COc1ccc(CCNC(=O)CC(c2cccc(F)c2)c2cn(C)c3ccccc23)cc1OC (stereo unspecified)	NIH3T3 tox 22.4µM, HEK cytotox 20µM, NPR1 antag 17.8µM | Npr1 antag conf 24.3µM | NPR2 antag 27.3µM | FLuc counter inactive | GloSensor cGMP 27.3µM
Cc1ccsc1C(=O)NC1CCN(c2cc(C(F)(F)F)ncn2)CC1	HEK cytotox inconclusive, NPR1 antag inconclusive
Cc1cc(F)ccc1NC(=O)c1cc2n(n1)CC(c1ccc(Cl)cc1)OC2 (stereo unspecified)	NIH3T3 tox inconclusive, HEK cytotox inconclusive, NPR1 antag 15.8µM | Npr1 antag conf 27.3µM | NPR2 antag 21.7µM | FLuc counter inactive | GloSensor cGMP 24.3µM
Cc1cc(C)cc(NC(=O)c2ccc3c(c2)N(C)C2CCCCN2C3=O)c1 (stereo unspecified)	FLuc inh inconclusive, NIH3T3 tox inconclusive, HEK cytotox inconclusive
CC(=O)c1cccc(NC(=O)O[C@@H]2CO[C@H]3[C@@H]2OC[C@@H]3NC(=S)NC2CCCCC2)c1	NIH3T3 tox inconclusive, HEK cytotox inconclusive, NPR1 antag 18µM | Npr1 antag conf 24µM | NPR2 antag 24µM | FLuc counter inactive | GloSensor cGMP inconclusive
O=C1c2c(nc(CNCc3cccc(Cl)c3)n2Cc2ccccc2)NCCN1CCOc1ccccc1	NIH3T3 tox inconclusive, HEK cytotox inconclusive | Npr1 antag conf inconclusive | NPR2 antag inconclusive | FLuc counter inactive | GloSensor cGMP inconclusive
CC(C)(C)C(=O)N1CCN(c2ccnc3ccnn23)CC1	none (no result: FLuc inh, NPR1 antag)
